HPGD inh = qHTS Assay for Inhibitors of HPGD (15-Hydroxyprostaglandin Dehydrogenase). 15-hydroxyprostaglandin dehydrogenase [NAD(+)] (Homo sapiens), P15428. purified HPGD, NADH fluorescence kinetic, PGE2 substrate. Potency, µM, without a hit: top-dose activity change, negative = inhibition, hits mostly inhibitors. actives 4.3% (n = 150,000). AID 894, 2007; further: potency means the concentration at half of the fitted maximal effect
Target sequence (P15428 whole entry, looked up): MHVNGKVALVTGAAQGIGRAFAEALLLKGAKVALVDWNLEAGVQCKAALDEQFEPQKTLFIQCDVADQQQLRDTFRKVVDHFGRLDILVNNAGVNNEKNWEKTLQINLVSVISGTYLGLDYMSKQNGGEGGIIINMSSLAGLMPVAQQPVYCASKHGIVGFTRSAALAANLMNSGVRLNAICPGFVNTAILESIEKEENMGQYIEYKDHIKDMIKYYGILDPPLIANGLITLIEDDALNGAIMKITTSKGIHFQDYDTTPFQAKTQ
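NADH formation kinetics: reaction with 30 uM PGE2 and 1 mM NAD+ (final), 20 nM enzyme, Tris-HCl pH 8 with Tween 20, after 15 min compound preincubation at room temperature. Fluorescence change, last versus first of five reads.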
ALDH1A1 block = qHTS Assay for Inhibitors of Aldehyde Dehydrogenase 1 (ALDH1A1); Purified ALDH1A1, NADH fluorescence, propionaldehyde substrate; Potency, µM (top dose mostly 75.3 µM), for inactives: at the highest dose activity, negative = inhibition, actives largely listed as inhibitors; actives 7.3% (n = 220,000); AID 1030, 2008;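 further: potency means the concentration at half of the fitted maximal effect; plate controls were no enzyme wells and a reference inhibitor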
PNC assembly inh = High Content Assay for Compounds that inhibit the Assembly of the Perinucleolar Compartment | PC3M PTB-GFP, PNC prevalence imaging, 16 h; stronger effect = lower value | activity change (PNC), negative = inhibition, % at 10 µM | actives 3.1% (n = 140,000);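 active means readout at or below -70, meaning at least 70% loss of cells showing the perinucleolar compartment, a nuclear body marking cancer cells; inconclusive means readout between -30 and a set limit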;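 further: plate controls were DMSO wells for no effect and camptothecin positive control wells for full effect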
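Compounds are pinned in duplicate onto adhered PC3M cells stably expressing GFP-tagged PTB and incubated 16 h at 37 C. Cells are then fixed, nuclei stained with Hoechst, and PNC-positive cells counted.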
Active calls of the source: *; ? = inconclusive; / = no result shown; [ ] = remark or other dose. Sampled rows, rich in hits. Any-hit rate of the full collection: about 11%. Unless noted, the call rests on the fitted dose curve; in most records, active means well fitted inhibition curve with a large enough effect (not every such curve was filed as active); inconclusive means small, poorly fitted or top-dose-only effect, or another doubt; inactive means no such curve, though single readings can be large or run the other way. Unless noted, on the % scale 0 is the no-effect control and ±100 the full control effect.

SMILES | HPGD inh | ALDH1A1 block | PNC assembly inh
O=C(NC1CCS(=O)(=O)C1)C1C2CC3CC(C2)CC1C3 (stereo not given) | / | 4.7% | /
Cc1cccc(Nc2n[nH]c(C)c2[N+](=O)[O-])c1 | 11.2µM* | -0.4% | 0.0
CCOC(=O)N1CCN(C(=O)CSc2nnc(COc3ccc(Cl)cc3)o2)CC1 | -9.3% | 3.0% | -29.9
CCC(c1nnc(SCC(=O)Nc2cccnc2Cl)n1-c1ccccc1)N(C)C (stereo not given) | / | -4.8% | /
O=C(NCc1ccco1)c1ccc(COc2cc(Cl)ccc2Cl)cc1 | 17.8µM* | 3.7% | -2.2
N#Cc1ccc(CN2CCCC3(CCN(C(=O)c4cc(C(F)(F)F)cc(C(F)(F)F)c4)CC3)C2)cc1 | -11.7% | 1.5% | /
COc1ccc(C2NC(=S)NC(C)=C2C(=O)Nc2ccccn2)cc1OC (stereo not given) | -3.5% | 4.8% | ?
Cc1ccc(/C=C/C(=O)NCc2cccs2)c(C)c1 | / | -5.0% | /
Cc1cccc(NC(=S)N(CCN(C)C)Cc2cc3cc(C)cc(C)c3[nH]c2=O)c1 | -7.3% | 3.2% | 2.9
CC1(OC(=O)C2CCCC2)C(=O)C=C2C=C(c3ccsc3)N(c3ccc(CO)cc3)C=C2C1=O (stereo not given) | -5.0% | 3.2%[13.5 µM] | /
CCOc1ccc(C(=O)NC(=S)Nc2cccc(NC(=O)c3ccco3)c2)cc1[N+](=O)[O-] | -27.7% | 3.16µM* | 9.4
Cc1ccc(C)c(Nc2ncnc(N)c2[N+](=O)[O-])c1 | -29.0% | 3.0% | -123.8*
C=CCNC(=S)NNC(=O)c1ccc(=O)n(Cc2ccc(Cl)cc2Cl)c1 | / | -3.9% | /
Cc1noc(NS(=O)(=O)c2ccc(NC(=O)CSc3nc4c(cc3C#N)CCC4)cc2)c1C | 31.6µM* | ? | -1.1
CC1CN(S(=O)(=O)c2cccc(C(=O)Nc3ccc4c(c3)CCC4)c2)CC(C)O1 (stereo not given) | -25.9% | ? | 233.4
CCOc1ccc(N2CSC3=C(C#N)C(c4ccco4)CC(=O)N3C2)cc1 (stereo not given) | 10µM* | 4.47µM* | 52.6
Clc1ccc(Cl)c2sc(N3CCCC3)nc12 | ? | 10µM* | -10.7
Cc1ccccc1C(=O)NCC(=O)O | / | 4.6% | /
O=c1cc(-c2cccc(F)c2)[nH]c2ccccc12 | ? | 4.3%[120 µM] | -91.5*
CCOC(=O)c1cc(NC(=O)CC(C)(C)CC(=O)O)ccc1N1CCCCC1 | / | -5.7% | /
Cc1ccc(CN(CC(=O)NC2CCCC2)C(=O)CSc2nnc(COc3ccccc3)o2)cc1 | 28.2µM* | ? | -25.8
CCN1C(=O)CSc2ccc(C(=O)NCc3ccccc3OC)cc21 | -14.9% | 10µM* | 0.3
CCn1c(C(=O)N2CCc3ccccc3C2)cc2oc3ccccc3c21 | ? | ? | 2.0
CCOc1ccc(C(=O)Nc2nnc(C(C)C)s2)cc1OCC | 28.2µM* | 25.1µM* | 43.6
CC(C)c1ccc(C(=O)CC2(O)C(=O)N(CN3CCOCC3)c3ccccc32)cc1 (stereo not given) | -9.5% | ? | 33.6
SMILES | HPGD inh | ALDH1A1 block | PNC assembly inh
CC12CC[C@@H]3c4ccc(OP(=O)(O)O)cc4CCC3C1CCC2=O (stereo not given in full) | 0.6% | 3.3%[13.5 µM] | /
CC(Sc1nnc(C(F)(F)F)n1C)C(=O)Nc1ccc(S(N)(=O)=O)cc1 (stereo not given) | / | 8.4% | /
COc1ccc(OC)c(C2CC(=O)N3CN(c4cccc(Cl)c4C)CSC3=C2C#N)c1 (stereo not given) | 7.94µM* | 3.16µM* | -24.2
O=C(CCNc1ccc(F)cc1)c1ccco1 | -2.0% | 1.41µM* | 1.6
COc1cc(C2CC(=O)n3c(nc4ccccc43)S2)cc(OC)c1OC (stereo not given) | -9.1% | ? | -97.6*
Cc1c(C(=O)Nc2ccc3c4c(cccc24)CC3)cccc1[N+](=O)[O-] | -8.3% | -5.9% | 29.8
C/C(=C(\C#N)C(=O)NC1CCCCC1)N(C)C | 15.8µM* | -8.2% | 78.4
CC(C)n1c(SCc2ccccc2F)nc2c1c(=O)n(C)c(=O)n2C | -7.5% | 4.1% | 17.8
C[Si](C)(C/C=C/CC[C@H](O)C1=CCCCC1=O)c1ccccc1 | -9.9% | 2.7% | /
COc1ccc(S(=O)(=O)Nc2ccc(Oc3ncccn3)c(Cl)c2)cc1 | 14.1µM* | -2.3% | 0.5
O=C(c1cc2sccc2n1Cc1ccccc1)N1CCCc2ccccc21 | -11.5% | -10.8% | ?
COc1cc(NC(=O)COC(=O)c2n[nH]c3ccccc23)c(C)cc1[N+](=O)[O-] | / | 2.7% | /
CC1(OC(=O)c2cnc3ccccc3n2)C(=O)C=C2C=C3CCCN3C=C2C1=O (stereo not given) | -8.8% | 0.3%[13.5 µM] | /
Cc1c(C(=O)NCc2cccs2)oc2ccccc12 | -28.3% | 1.7% | 14.2
Cc1ccc(S(=O)(=O)NCC(=O)N/N=C/c2ccc(Cl)cc2)cc1 | -7.3% | ? | 25.2
COc1ccc(C(=O)c2ccc(OC)c(N)c2)cc1N | -31.7% | 20µM* | 19.9
CCCCNC(=O)C(c1ccc(OCC(=O)OC)c(C(=O)OC)c1)N(CCc1ccccc1)C(=O)CCCCCN1C(=O)NC(c2ccc(-c3ccccc3)cc2)C(C(=O)OCc2ccccc2)=C1C (stereo not given) | -8.0% | 3.0% | /
COC(=O)c1cc(-c2ccc(Cl)cc2Cl)n[nH]1 | / | 5.6% | /
CCN(CC)c1ccc2cc(C(N)=O)c(=N)oc2c1 | / | -6.6% | /
CCC(=O)NC(=S)Nc1cccc(NC(=O)CC)c1 | -7.9% | -2.3% | ?
COc1ccc(-n2nnc3c(=O)n(CC(=O)NCC4CCCO4)cnc32)cc1 (stereo not given) | ? | ? | -29.6
N#CCc1ccc(C(=O)c2ccccc2F)s1 | 20µM* | -81.5% | 5.5
O=S(=O)(c1ccc2c(c1)OCCO2)N(Cc1ccc(F)cc1)Cc1nnc(-c2cccs2)o1 | 4.47µM* | 3.98µM* | -26.1
CCOC(=O)c1cnc(SCCc2ccccc2)nc1N | -9.4% | -6.1% | 60.8
O=C(NCCNC1CCC(c2ccccc2)CC1)c1cccs1 (stereo not given) | / | -10.8% | /
SMILES | HPGD inh | ALDH1A1 block | PNC assembly inh
COc1ccc(-n2c(C)cc(/C=N/Nc3nnc(C)n3N)c2C)cc1 | -18.9% | 12.6µM* | 22.0
CCCCC/C=C\C\C=C/C=C/C=C/[C@@H](SCC(NC(=O)CCC(N)C(=O)O)C(=O)NCC(=O)O)[C@@H](O)CCCC(=O)O (stereo not given in full) | -5.5% | 0.0% | /
NC(=O)c1ccc(NCCCN2CCOCC2)c([N+](=O)[O-])c1 | / | 5.2% | /
O=C(NN=C1CCCC1)c1sc2ccccc2c1Cl | / | 15.8µM* | /
Cn1c(C(=O)OCC(=O)NCc2cccs2)cc2sccc21 | -20.6% | -6.5% | -17.4
CC(C)C(=O)NCCCc1ccccc1 | -15.0% | 6.1% | -17.8
O=C(Cn1cc([N+](=O)[O-])cn1)Nc1cccnc1 | / | 7.4% | /
Cc1cccc(N2CN(Cc3ccco3)CNC2=S)c1C | 4.3% | 6.4% | ?
CCN1C/C(=N\S(=O)(=O)/N=C2\CN(CC)C(=O)N2CC)N(CC)C1=O | / | 1.9% | /
COc1ccc(CNC(=O)c2ccc(C)o2)cc1 | 3.55µM* | -9.3% | -3.6
Cc1ccc(C(CCN(Cc2ccccc2)C(=O)c2ccco2)c2ccco2)cc1 (stereo not given) | ? | 20µM* | ?
CCOC(=O)c1cnc(SCc2nc(N)nc(Nc3ccccc3)n2)nc1N | -8.0% | 1.6% | -123.0*
COc1ccccc1-c1c(C#N)c(N)nc2c1CCc1ccccc1-2 | ? | 5.1% | ?
C/C(=N\NC(=O)c1cccc(S(=O)(=O)Nc2ccccc2Cl)c1)c1ccco1 | ? | ? | 10.0
